Measured values as given in PubChem BioAssay (NCI).
Compounds without any hit were thinned out: in the full panel of roughly 83,000, 20% have a hit.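 Cells were grown in 96-well plates and exposed to the test compound at a single concentration for 48 hours; results are reported as percent growth, with values below 10 considered active.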 A number with no mark means an inactive call. Calls of active or inactive are those of the source.

Columns and labels:
Assay in all cases: NCI-60 one-dose screen, 48 h (100 = growth as untreated, 0 = no growth, -100 = all killed)
Settings in all cases: 10 µM unless noted
EKVX NSCLC = tested on: EKVX NSCLC
SN12C renal = tested on: SN12C renal
UO-31 renal = tested on: UO-31 renal
TK-10 renal = tested on: TK-10 renal
ACHN renal = tested on: ACHN renal
CAKI-1 renal = tested on: CAKI-1 renal
A498 renal = tested on: A498 renal
MOLT-4 leukemia = tested on: MOLT-4 leukemia
CCRF-CEM leukemia = tested on: CCRF-CEM leukemia

## N#CC1(O)CCCCC1
EKVX NSCLC
  growth: 101%
SN12C renal
  growth: 110%
UO-31 renal
  growth: 85.6%
TK-10 renal
  growth: 102%
ACHN renal
  growth: 106%
CAKI-1 renal
  growth: 92.5%
A498 renal
  growth: 87.9%
MOLT-4 leukemia
  growth: 102%

## Cc1cc(NC(=O)c2ccccc2)c(Cl)cc1N
EKVX NSCLC
  growth: 107%
SN12C renal
  growth: 100%
UO-31 renal
  growth: 86.6%
TK-10 renal
  growth: 141%
ACHN renal
  growth: 98.8%
CCRF-CEM leukemia
  growth: 47.9%

## O=c1[nH]c(=O)c2cc(Cl)cc(Cl)c2[nH]1
EKVX NSCLC
  growth: 92.7%
SN12C renal
  growth: 91%
UO-31 renal
  growth: 75.3%
TK-10 renal
  growth: 97.6%
ACHN renal
  growth: 103%
CAKI-1 renal
  growth: 92%
A498 renal
  growth: 121%
CCRF-CEM leukemia
  growth: 99.6%
MOLT-4 leukemia
  growth: 95.7%

## COC(=O)Cc1cc(COC(C)=O)ccc1C
EKVX NSCLC
  growth: 119%
UO-31 renal
  growth: 81.3%
TK-10 renal
  growth: 88.5%
ACHN renal
  growth: 103%
CAKI-1 renal
  growth: 116%
A498 renal
  growth: 95.4%
CCRF-CEM leukemia
  growth: 96.1%
MOLT-4 leukemia
  growth: 98.4%

## O=C(CCl)Oc1ccc([N+](=O)[O-])cc1
EKVX NSCLC
  growth: 112%
SN12C renal
  growth: 116%
UO-31 renal
  growth: 60.8%
TK-10 renal
  growth: 109%
CAKI-1 renal
  growth: 124%
A498 renal
  growth: 133%
CCRF-CEM leukemia
  growth: 95.9%
MOLT-4 leukemia
  growth: 105%

## COc1nc(Nc2cccc(C(F)(F)F)c2)nc(OC)n1
SN12C renal
  growth: 102%
UO-31 renal
  growth: 84.3%
TK-10 renal
  growth: 111%
ACHN renal
  growth: 110%
CAKI-1 renal
  growth: 103%
A498 renal
  growth: 85.3%
CCRF-CEM leukemia
  growth: 95.5%
MOLT-4 leukemia
  growth: 86.4%

## FC(F)(F)c1cc(NC2=NCCN=C(Nc3cc(C(F)(F)F)cc(C(F)(F)F)c3)SS2)cc(C(F)(F)F)c1
SN12C renal
  growth: 47.2%
UO-31 renal
  growth: 35.1%
TK-10 renal
  growth: 58.4%
ACHN renal
  growth: 43.5%
CAKI-1 renal
  growth: 48.1%
A498 renal
  growth: 58%
CCRF-CEM leukemia
  growth: 28.8%
MOLT-4 leukemia
  growth: 51.2%

## Cc1ccc(NC(=O)c2ccccc2Cl)cc1
EKVX NSCLC
  growth: 105%
SN12C renal
  growth: 101%
UO-31 renal
  growth: 97%
TK-10 renal
  growth: 115%
ACHN renal
  growth: 103%
CAKI-1 renal
  growth: 107%
A498 renal
  growth: 79.2%
CCRF-CEM leukemia
  growth: 85%
MOLT-4 leukemia
  growth: 87.8%

## Cc1c(-c2ccc(C3CCCCC3)cc2)nc2ccc(F)cc2c1C(=O)O
SN12C renal
  growth: 45.2%
UO-31 renal
  growth: 34.3%
TK-10 renal
  growth: 74.7%
ACHN renal
  growth: 43%
CAKI-1 renal
  growth: -2.23% (active)
A498 renal
  growth: 89.7%
CCRF-CEM leukemia
  growth: 35.7%
MOLT-4 leukemia
  growth: 15.2%

## CCOc1ccccc1NC(=O)CCl
EKVX NSCLC
  growth: 111%
SN12C renal
  growth: 94.5%
UO-31 renal
  growth: 116%
TK-10 renal
  growth: 94.5%
CAKI-1 renal
  growth: 95.6%
A498 renal
  growth: 113%
CCRF-CEM leukemia
  growth: 63.5%
MOLT-4 leukemia
  growth: 70.2%

## CC(CCC#N)(CCC#N)C(=O)c1ccccc1
EKVX NSCLC
  growth: 115%
SN12C renal
  growth: 102%
UO-31 renal
  growth: 77.1%
TK-10 renal
  growth: 106%
ACHN renal
  growth: 114%
CAKI-1 renal
  growth: 112%
A498 renal
  growth: 89.9%
MOLT-4 leukemia
  growth: 97.8%

## Cc1ccc(S(=O)(=O)CCCl)cc1
EKVX NSCLC
  growth: 97.6%
SN12C renal
  growth: 99%
UO-31 renal
  growth: 74.2%
TK-10 renal
  growth: 97.4%
ACHN renal
  growth: 98.2%
CAKI-1 renal
  growth: 117%
A498 renal
  growth: 95.2%
CCRF-CEM leukemia
  growth: 101%
MOLT-4 leukemia
  growth: 95.5%

## O=C(CCl)Nc1ccccc1SCc1cc(Cl)cc2c1OCOC2
SN12C renal
  growth: 91.3%
UO-31 renal
  growth: 75.7%
TK-10 renal
  growth: 126%
ACHN renal
  growth: 85.5%
CAKI-1 renal
  growth: 35%
A498 renal
  growth: 103%
CCRF-CEM leukemia
  growth: -27.5% (active)
MOLT-4 leukemia
  growth: 50.7%
